Consider 96 compounds from PubChem BioAssay AID1566 (Sanford-Burnham Center for Chemical Genomics, 2009).

Values joined by “and” are separate entries in the source; they are usually repeats but may differ in a detail not shown here. Identical values can stand only once. Screen size: about 290,000 compounds; about 1,800 (0.62%) were called active. Cut-off read from the data, not from the text of the source: active = inhibition above about 50%; inactive = the rest. The full list was thinned out, with actives kept by preference. Some compounds were tested as several samples or in several runs, with calls that do not always agree.

The nature of the experiment: inhibition of NOD2-driven NF-kB reporter – cell-based, luminescence, uHTS, HEK293 (AID 1566). The conditions noted are these: HEK293 NOD2/NF-kB luciferase reporter, at 4 µM, stronger effect = higher value.
Turning to `O=C(COc1ccccc1)Nc1ccccc1NS(=O)(=O)c1cccs1`, the inhibition – broadly, the drop in the measured response relative to a control, in per cent – was 11.6% (inactive).

For the compound `Clc1ccc(Nc2nc(N3CCOCC3)nc(N3CCOCC3)n2)cc1Cl`, the inhibition is 8.7% (inactive).

For `O=C(CNC(=O)C1COc2ccccc2O1)N/N=C\c1ccccc1Cl` (stereo unspecified), the inhibition is 19.9% (inactive).

With `COc1ccc(OC)c(Cc2nnc(CCC(=O)NCc3nc4ccccc4s3)o2)c1`, the inhibition was 5.2% (inactive).

On to `Cc1cc2ncc(C(=O)Nc3ccsc3C(=O)O)c(C)n2n1`, for which the inhibition is 20.1% (inactive).

In the case of `O=C(NC1CCCCC1)C(c1ccc(O)cc1)N(C(=O)c1cnccn1)c1cccc(F)c1` (stereo unspecified), the inhibition was 3.4% (inactive).

In the case of `CCCNC(=S)N1CCC(C(=O)c2ccc(OC)cc2)CC1`, the inhibition is 15.3% (inactive).

Regarding `CCSc1nc(-c2ccccc2)c(C#N)c(=O)[nH]1`, the inhibition was 20% (inactive).

As to `CCOC(=O)c1nc2sc3c(c2c(=O)[nH]1)CCCC3`, the inhibition was 55.1% (active) and 4.8% (inactive).

Turning to `Cc1cc(C)cc(OCC(=O)Nc2ccncc2)c1`, the inhibition was 29.4% (inactive).

As for `COC(=O)C1(Cc2cc(-c3cccnc3)no2)CCN(C(=O)OC(C)(C)C)CC1`, the inhibition is 15.6% (inactive).

Consider `CCC(C)(C)NC(=O)C1CC(=O)N(CCc2ccc(F)cc2)C1` (stereo unspecified), for which the inhibition is 12.1% (inactive).

`NS(=O)(=O)c1ccc(NC(=O)COC(=O)CCc2ccc(S(=O)(=O)N3CCOCC3)cc2)cc1`: the inhibition was -3% (inactive).

Consider `Cc1ccc(S(=O)(=O)NCC(=O)OCC(=O)c2ccc(Br)s2)cc1`, for which the inhibition is -2.2% (inactive).

Take `N#Cc1cc(-c2ccccc2)nc(Oc2ccccc2)n1`: the inhibition is 10.8% (inactive).

In the case of `CSc1nc(Oc2ccc3ccccc3c2)c2ccccc2n1`, the inhibition was -0.5% (inactive).

In the case of `O=C(COc1ccccc1)Nc1ccncc1`, the inhibition was 5.2% (inactive).

On to `CCOc1ccccc1NC(=O)CCc1nnc2ccc(N3CCC4(CC3)OCCO4)nn12`, for which the inhibition is -11.6% (inactive).

Consider `CC(=O)Nc1cccc2c1C(=O)N(c1cccc(OC(C)=O)c1)C2=O`, for which the inhibition was 17.8% (inactive).

For the compound `COc1cccc(-c2nnc3sc(C4CCCCC4)nn23)c1`, the inhibition is 55.3% (active).

Regarding `Oc1ccc2ccccc2c1N=Nc1nccs1`, the inhibition was 91.9% (active).

Regarding `O=C(Nc1ccc(N2CCN(C(=O)c3ccccc3)CC2)cc1)c1ccc2c(c1)OCCO2`, the inhibition was 38.7% (inactive).

On to `CCOC(=O)C1=C(c2ccccc2)O/C(=C(/C#N)C(F)(F)F)S1`, for which the inhibition was 51.4% (active).

Take `C=CCN=C1NN=C(c2cc(C)n(CCOC)c2C)CS1`: the inhibition is 65.1% (active).

Take `O=C(c1ccccc1)c1cc([N+](=O)[O-])ccc1N1CCOCC1`: the inhibition is 5.9% (inactive).

`C#CC(=O)N(c1cc(OC)ccc1OC)C(C(=O)NC1CCCC1)c1cccs1` (stereo unspecified): the inhibition is 17% (inactive).

Turning to `O=C(c1ccncc1)c1ccc(NS(=O)(=O)c2ccc(Br)s2)cc1`, the inhibition was 23.1% (inactive).

As to `COc1ccc(NS(=O)(=O)c2ccc3c(c2)OCCO3)cc1OC`, the inhibition is 52.2% (active).

Regarding `Cc1nc(N/N=C/c2ccccn2)sc1C`, the inhibition is 56.9% (active).

Turning to `CCOC(=O)c1ccc(NC(=S)N2CCCC(C(=O)OCC)C2)cc1` (stereo unspecified), the inhibition is -6% (inactive).

For `COc1ccc(CCNC(=O)Nc2cccc([N+](=O)[O-])c2)cc1`, the inhibition is 79.5% (active).

Take `Cc1[nH]nc(N)c1-c1ccc(Cl)cc1`: the inhibition is 14.7% (inactive).

On to `Cc1ccc(NC(=O)c2cc(C)nc3ccccc23)c(C)c1`, for which the inhibition is 1.4% (inactive).

As to `Cc1c(/C(O)=C2/C(=O)C(=O)N(CCN3CCOCC3)C2c2cccnc2)cnn1-c1ccccc1` (stereo unspecified), the inhibition was 8.5% (inactive).

For the compound `C#CC(=O)N(c1ccc(OC)cc1OC)C(C(=O)NC1CCCC1)c1cccs1` (stereo unspecified), the inhibition is 62% (active).

Consider `Cc1ccc(NC(=O)c2cc3ccccc3o2)cc1S(=O)(=O)N(C)C`, for which the inhibition is -98.2% (inactive).

For the compound `COc1ccc(NC(=O)c2ccc3c(c2)NC(=O)CS3)cc1S(=O)(=O)Nc1ccc(Br)cc1`, the inhibition was 3.4% (inactive).

As for `CCOC(=O)c1cccc(NC(=O)c2ccc(NC(=O)C3CCCO3)cc2)c1` (stereo unspecified), the inhibition was 5.8% (inactive).

On to `COc1ccc(CCC(=O)NNC(=O)c2cc(Cl)ccc2OC)cc1`, for which the inhibition was -4.6% (inactive).

Take `COc1ccccc1C1=NC(c2ccc(F)cc2)N=C1C` (stereo unspecified): the inhibition is -33.6% (inactive).

Regarding `Nc1ncnc2c1ncn2Cc1ccccc1`, the inhibition is 6.4% (inactive).

`CC1CCCN(c2ncnc3c2cnn3-c2ccccc2)C1` (stereo unspecified): the inhibition was -14.2% (inactive).

Take `CCOc1cc(/C=C2\SC(=O)N(CC(=O)Nc3ccccc3F)C2=O)cc([N+](=O)[O-])c1O`: the inhibition was 55.8% (active).

Turning to `Cc1cccnc1Nc1ncnc(N)c1[N+](=O)[O-]`, the inhibition is 3.6% (inactive).

`Cc1nn(-c2nc3ccccc3[nH]2)c(N)c1-c1ccccc1`: the inhibition was -163% (inactive).

Regarding `N#Cc1c(-c2ccccc2)cc(-c2ccccc2)nc1SCc1nnc(-c2ccccc2)o1`, the inhibition was 15.7% (inactive).

For `O=C(O)c1cc(N/N=C/c2ccc3c(c2)OCO3)ccc1Cl`, the inhibition is -118% (inactive).

As for `Cn1c(=O)n(CC(=O)O)c(=O)c2c1nc1n2CCCN1CCc1ccccc1`, the inhibition was 4.6% (inactive).

Regarding `O=C(N/N=C/c1ccc([N+](=O)[O-])o1)C1CCCC1`, the inhibition was 60.2% (active).

Turning to `COc1ccc(CN(Cc2nc3ccccc3c(=O)[nH]2)C(=O)c2ccco2)cc1`, the inhibition was 6.4% (inactive).

For the compound `O=C(Cn1nnc(N2CCCC2)n1)N/N=C/c1ccc(Cl)cc1`, the inhibition was -2.3% (inactive).

Regarding `Cc1ncc(CO)c(CNc2ccc(Oc3ccccc3)cc2)c1O`, the inhibition is 50.4% (active).

`COc1ccc(NC(C)=O)cc1NC(=O)c1ccc2ccccc2c1`: the inhibition is -14.6% (inactive).

In the case of `COc1cccc(C(=O)NNC(=O)C(=O)Nc2ccc(C)c(Cl)c2)c1`, the inhibition was 78.2% (active).

As to `CC(=O)C1=C(O)C(=O)N(c2nccs2)C1c1ccccc1` (stereo unspecified), the inhibition is -1.4% (inactive).

`COc1ccc(Cl)c(OC)c1C(=O)NC(=O)Nc1nc(C)nc(C)n1`: the inhibition was 3.1% (inactive).

On to `Cc1ccccc1S(=O)(=O)Cc1ccc(C(=O)N2CCN(c3ccccc3F)CC2)o1`, for which the inhibition is 10.3% (inactive).

Consider `COc1ccc(CC(=O)Nc2nc(-c3ccc(F)c(F)c3)cs2)cc1`, for which the inhibition was 15.8% (inactive).

`COc1ccc(CNC(=O)c2ccc3ccccc3n2)cc1`: the inhibition is 0.9% (inactive).

With `COc1ccc(OC)c(N2C(=O)CC(C(C)c3ccccc3)C2=O)c1` (stereo unspecified), the inhibition was 9.7% (inactive).

As for `Cc1ccc(C2CC(c3cccs3)=NN2C(=O)CCl)cc1` (stereo unspecified), the inhibition was 37.3% (inactive).

With `CC(=O)c1c(C)oc2ccc(OCc3ccccc3)cc12`, the inhibition was -10.9% (inactive).

Turning to `Cc1cc(C2=NNC(=NC3CCCCC3)SC2)c(C)n1-c1c(C)n(C)n(-c2ccccc2)c1=O`, the inhibition is 2% (inactive).

On to `Cc1ccccc1NC(=O)C(C)Sc1nnc(-c2ccncc2)n1CC1CCCO1` (stereo unspecified), for which the inhibition was -16.6% (inactive).

For the compound `Cc1cccc(NC(=O)Cn2c(O)c(N=NC(N)=S)c3ccccc32)c1`, the inhibition is -8.5% (inactive).

In the case of `CCn1c(C)nc2cc(-c3nc4n(n3)Cc3ccccc3-4)ccc21`, the inhibition is 93% (active).

On to `CC1CCCN(c2ncnc3c2cnn3-c2ccc(Cl)cc2)C1` (stereo unspecified), for which the inhibition is 86.2% (active).

Consider `CC1(C)CC1C(=O)Nc1ccc([N+](=O)[O-])cc1Br` (stereo unspecified), for which the inhibition was 9.5% (inactive).

For the compound `CC(CC(=O)Nc1nncs1)c1ccccc1` (stereo unspecified), the inhibition was 20.2% (inactive).

For the compound `Cc1ccc(C)c(S(=O)(=O)N2CCCOC2CNC(=O)C(=O)NCc2ccncc2)c1` (stereo unspecified), the inhibition was 11.8% (inactive).

For the compound `CC(C)(C)c1ccc(C(=O)Nc2ccc(NC(=O)C(=O)O)cc2)o1`, the inhibition was 9.4% (inactive).

In the case of `CCOC(=O)Cc1nnc2c(Nc3ccc(C)cc3)nc3nonc3n12`, the inhibition was -2.9% (inactive).

As for `N#C/C(=C(/O)COC(=O)c1ccc(C#N)cc1)c1nc2ccccc2s1`, the inhibition was -9.9% (inactive).

In the case of `O=C(CNC(=O)C1CCCCC1)NCc1ccco1`, the inhibition was -3% (inactive).

With `CCOC(=O)Cc1c(C)nc(-c2ccccc2)[nH]c1=O`, the inhibition is -6.7% (inactive).

`O=C(O)CSc1cc(NS(=O)(=O)c2cccc([N+](=O)[O-])c2)c2ccccc2c1O`: the inhibition is 16.9% (inactive).

For the compound `CCN=C1S/C(=C\c2ccc(-c3cccc(C(=O)O)c3)o2)C(=O)N1CC`, the inhibition was -81.2% (inactive).

Consider `COc1ccc(-c2cnc(N)nc2-c2ccc(OCc3ccccc3)cc2O)cc1`, for which the inhibition is -4.2% (inactive).

In the case of `Cc1c(NC(=O)c2ccccc2)cccc1[N+](=O)[O-]`, the inhibition is 21.3% (inactive).

Regarding `CN=c1scc(-c2ccccc2Br)n1/N=C/c1ccc[nH]1`, the inhibition is 42.5% (inactive).

In the case of `COc1cc(NC(=O)CCS(=O)(=O)c2ccc3c(c2)n(C)c(=O)c(=O)n3C)cc(OC)c1`, the inhibition was -1.3% (inactive).

As to `CCOc1ccc(N(CC(=O)N2CCN(c3ccccc3OC)CC2)S(=O)(=O)c2ccc(F)cc2)cc1`, the inhibition was -13% (inactive).

`Cc1ccc(/C=N/c2sc3c(c2C(N)=O)CCCC3)o1`: the inhibition is -59.1% (inactive).

Regarding `O=C(/C=C\Nc1ccccn1)c1ccccc1`, the inhibition is -121% (inactive).

On to `CC(C)C(=O)OCc1cn(-c2ccc(Cl)c(Cl)c2)nn1`, for which the inhibition is 10.3% (inactive).

For the compound `COc1ccc(/C=N/Nc2nnc(-c3ncc[nH]3)c3ccccc23)cc1`, the inhibition was -81.3% (inactive).

In the case of `O=C(Nc1cccc(C(F)(F)F)c1)C1CCN(S(=O)(=O)c2ccc(N3CCCC3=O)cc2)CC1`, the inhibition is 34.8% (inactive).

`CS(=O)(=O)N(CC(=O)NCCSCc1ccccc1Cl)c1ccc(F)cc1`: the inhibition was 3% (inactive).

Regarding `C=CCc1cccc2cc(C(=O)Nc3ccccc3C(=O)O)c(=O)oc12`, the inhibition was 62.4% (active).

As for `COc1ccccc1N1CCN(C(=O)CCNS(=O)(=O)c2cc(Br)cnc2N)CC1`, the inhibition was 21% (inactive).

In the case of `COc1ccc(NC(=O)CSc2ccc(-c3sc(C)nc3C)nn2)cc1OC`, the inhibition was 5.8% (inactive).

Regarding `CCN1CCN(Cc2ccc(NC(=O)c3ccc(C)c(NC(=O)c4cccc5[nH]ccc45)c3)cc2C(F)(F)F)CC1`, the inhibition is -20.7% (inactive).

`CCOC(=O)Cc1nnc2c(Nc3ccccc3F)nc3nonc3n12`: the inhibition was 55.4% (active).

For `Cc1cc(/C=c2\sc3nc4ccccc4n3c2=O)c(C)n1-c1ccc(C(=O)O)cc1`, the inhibition is -0.4% (inactive).

Consider `COc1ccccc1C(C)NCC(=O)Nc1c(F)cccc1F` (stereo unspecified), for which the inhibition was 5.5% (inactive).

On to `CC(C)Cn1c(=O)c(C(=O)Nc2ccccc2S(N)(=O)=O)c(O)c2ccccc21`, for which the inhibition was 22.9% (inactive).
